GDH-TPI counter: GDH-TPI coupling enzyme inhibitors, primary screen, artefact control for M. tuberculosis FBA inhibitor project, biochemical, absorbance, full deck | GDH-TPI coupled enzyme counterscreen, NADH absorbance | 360,000 tested, 1.2% active | inhibition, % at 4.8 µM; in the data active = inhibition above about 30%;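 also: 0% = DMSO wells and 100% = wells lacking the enzyme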
RecA splice inh: Mtb RecA intein splicing inhibitors, primary screen, biochemical, fluorescence, HTS. Protein RecA (Mycobacterium tuberculosis (strain ATCC 25618 / H37Rv)), P9WHJ3. cell-free RecA intein splicing. inhibition, % (concentration not given with the values). 290,000 tested, 0.75% active. AID 2221, 2009; in the data active = inhibition above about 30%; inconclusive = no clear call, values can overlap the other calls;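 also: 0% = vehicle wells and 100% = reference inhibitor control wells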
UGM FP inh: M. tuberculosis UGM enzyme inhibitors, primary screen, biochemical, fluorescence polarization, single point | purified UGM, fluorescence polarization probe displacement | inhibition, % at 10 µM | 320,000 tested, 0.06% active | AID 504406, 2011; in the data active = inhibition above about 10%, passing the limit was not always enough; inconclusive = no clear call, values can overlap the other calls
Target sequence (P9WIQ1 whole entry, looked up): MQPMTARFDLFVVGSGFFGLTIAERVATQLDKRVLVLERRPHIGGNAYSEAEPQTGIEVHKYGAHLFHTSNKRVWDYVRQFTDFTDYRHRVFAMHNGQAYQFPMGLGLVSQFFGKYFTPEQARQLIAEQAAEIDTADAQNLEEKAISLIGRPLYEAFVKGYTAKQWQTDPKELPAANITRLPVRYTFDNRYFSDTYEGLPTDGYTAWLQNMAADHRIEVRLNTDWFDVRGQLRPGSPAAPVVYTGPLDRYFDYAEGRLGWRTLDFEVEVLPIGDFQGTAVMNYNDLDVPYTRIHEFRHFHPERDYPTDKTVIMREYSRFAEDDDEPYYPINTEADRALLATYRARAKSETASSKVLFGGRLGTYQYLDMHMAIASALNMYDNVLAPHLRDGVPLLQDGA
Mtb betalactam: beta-lactam sensitization of Mtb H37Rv, H37Rv; 330,000 tested, 0.27% active; AID 434955, 2010; inhibition, % at 25 µM; M. tuberculosis H37Rv growth with meropenem, percent inhibition; call rule not given here;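 also: growth measured after seven days incubation then overnight dye step; 0% = bacteria only wells and 100% = bacteria with antibiotic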
Rv3671c protease: Rv3671c serine protease inhibitors, primary screen, biochemical, fluorescence polarization, M. tuberculosis H37Rv | P9WHR9 | inhibition, % at 5.96 µM | 320,000 tested, 0.048% active | AID 2606, 2010; in the data active = inhibition above about 38%;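 also: extracellular domain of Rv3671c used as enzyme; 0% = enzyme with DMSO and 100% = no enzyme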
FBA Mtb inh: Mtb FBA enzyme inhibitors, primary screen, biochemical, fluorescence, strain H37Rv; 360,000 tested, 2.3% active; AID 588726, 2011; purified M. tuberculosis FBA, fluorescence read-out; inhibition, % at 1 µM; in the data active = inhibition above about 27%;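 also: 0% = vehicle and 100% = reference inhibitor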
Starred values were filed as active, the others as inactive; i = inactive; ? = inconclusive; nt = no result shown; + = active, no number. Only some compounds are listed: those with a hit (about 4% of all), similar ones and a draw of the others.

SMILES	GDH-TPI counter	RecA splice inh	UGM FP inh	Mtb betalactam	Rv3671c protease	FBA Mtb inh
O=P1(NC2CCCC2)OCC2(CO1)COP(=O)(NC1CCCC1)OC2 (stereo not drawn)	8	nt	nt	nt	nt	-2
COc1ccc(S(=O)(=O)N2CCOC2CNC(=O)C(=O)NCCCN2CCOCC2)cc1C (stereo not drawn)	2	2	-3	-12	11	2
COc1ccc(NC(=O)CN(C)C(=O)c2cc(-c3ccccc3)nc3ccccc23)cc1	-6	-8	-2	2	-4	1
COc1ccc(-c2coc3cc4oc(=O)c(CC(=O)O)c(C)c4cc23)cc1	-4	1	nt	nt	nt	3
CCN(CC)c1ccc(S(=O)(=O)N2CCOCC2)cc1NC(=O)CSc1nnc(N)s1	4	-3	-1	-4	-6	3
CSc1nc(O)c(Nc2cccc(Cl)c2)c(=O)[nH]1	6	76*	1	-3	1	4
O=C(/C=C/c1cccs1)NC(=S)Nc1ccc(C(=O)O)cc1	74*	2	2	24	-9	1
CC[C@H](C)[C@H](NC(=O)CNC(=O)COc1cc2c(c3oc(=O)cc(C)c13)CCC(C)(C)O2)C(=O)O	-2	0	-2	3	-3	+
Cc1nc2ccccn2c(=O)c1NC(=O)c1ccc2c(c1)OCO2	25	nt	nt	nt	nt	3
CCN(C[C@H]1N[C@@](CC)(C(=O)OC)[C@H]2C(=O)N(Cc3ccccc3)C(=O)[C@@H]12)C(=O)COc1ccccc1	-1	nt	nt	2	-2	1
Cc1[nH]n(-c2ccc([N+](=O)[O-])cc2)c(=O)c1C=NCCN1CCN(C(=O)c2cccc(F)c2)CC1	34*	0	-2	1	9	-2
CCCS(=O)(=O)NC(=O)C1(C)CCCN(C(=O)c2ccccc2OC(F)(F)F)C1 (stereo not drawn)	14	nt	nt	nt	nt	9
CC(C)CNc1oc(-c2ccccc2Cl)nc1C#N	14	3	-1	98	-5	11
CC1(C(=O)NS(=O)(=O)c2ccc(C#N)cc2)CCN1C(=O)C1(c2ccc(Cl)cc2)CC1 (stereo not drawn)	10	nt	nt	nt	nt	-1
Nc1ccc(-c2c3ccc(=O)cc-3oc3cc(O)ccc23)c(C(=O)O)c1	12	nt	45*	2	5	-19
N#Cc1nc(/C=C/c2ccccc2)oc1NCCCN1CCOCC1	26	-46	-2	-2	-2	+
COc1ccc(NS(=O)(=O)c2cc3c4c(c2)C(C)C(=O)N4CCC3)cc1 (stereo not drawn)	3	2	2	5	-2	1
CCOc1ccc2c(c1)c(N=NC(N)=S)c(O)n2C	31*	-3	3	10	-7	-1
CN(C)c1ccc2c(=O)cc[nH]c2c1	nt	nt	nt	nt	nt	+
O=C(CSc1nc(-c2ccco2)cc(C(F)(F)F)n1)Nc1cccnc1	32*	-1	-1	-5	3	-1
O=C(O)c1ccc(N/N=C/c2ccc(-c3cc(Cl)ccc3Cl)o2)cc1	22	-52	-2	55	25	8
COc1ccc(/C=N/Nc2nc3ccccc3c(=O)n2-c2ccccc2)cc1OC	60*	-1	-2	4	-3	-3
CN(C(=O)/C=C/c1ccco1)c1ccccc1C(=O)O	32*	-2	0	-5	-3	5
COC(=O)C1=CNC=C(C(=O)OC)C1c1ccccc1Cl	8	nt	-1	-6	5	+
CC(=O)C1C2c3ccccc3OC1(C)N=c1s/c(=C/c3cn(C)nc3C)c(=O)n12 (stereo not drawn)	36*	0	-2	4	11	1
SMILES	GDH-TPI counter	RecA splice inh	UGM FP inh	Mtb betalactam	Rv3671c protease	FBA Mtb inh
O=C(CCl)NCc1c(Cl)cccc1-n1cccc1	7	46*	-2	98	-11	1
Cc1cc(N/N=C/c2ccc(O)cc2O)nc(N2CCOCC2)n1	69*	-3	-2	5	3	-8
CCOc1cc(/C=N/NC(=O)c2ccccc2OCc2ccc(F)cc2)ccc1O	41*	nt	-3	-5	1	6
O=C(Nc1ccc(C(=O)O)cc1)/C(=C\C=C\c1ccccc1)NC(=O)c1ccccc1Cl	56*	1	-1	11	-12	-4
CCc1[nH]nc2c1C(c1ccc(C)o1)C(C#N)=C(N)O2 (stereo not drawn)	11	49*	-1	-11	4	-3
COc1cc(/C=C/c2nc3ccccc3c(=O)n2-c2cccc(O)c2)ccc1O	47*	-4	-2	43	2	-4
Cc1ccc(C(C(=O)NCC2CCCO2)N(C(=O)c2snc(C(N)=O)c2N)c2ccc(C)c(C)c2)o1 (stereo not drawn)	8	-1	1	-1	3	4
O=C(NCc1ccco1)c1nc2nc(-c3cccs3)cc(C(F)(F)F)n2n1	28	-6	4	-10	2	+
Cn1c(N)c(C(=O)COC(=O)c2cc(S(=O)(=O)NCc3ccccc3)ccc2O)c(=O)n(C)c1=O	0	nt	nt	nt	nt	1
COc1ccc(OC)c(CNC(=O)C(C)n2nc(C)c3c(C)n(-c4ccccc4)nc3c2=O)c1 (stereo not drawn)	-4	-1	3	0	-7	3
CC(C)(C)NC(=O)CN(C(=O)C1(C)CC(=O)N=C2C=CC=CN21)C1CCCC1 (stereo not drawn)	19	0	0	-25	-6	120*
COc1nc(N/N=C/c2cc3c(cc2Br)OCO3)nc(N2CCOCC2)n1	33*	0	-2	11	0	1
CC1(C)Cc2c(cnn2-c2ccc(F)cc2)C(NC(=O)c2cnccn2)C1 (stereo not drawn)	-6	1	-3	-5	6	-2
CC(=O)Nc1ccc2[nH]c3ccccc3c2c1	17	nt	1	7	2	1
CC1Cc2ccccc2N1C(=O)c1cnc2ccccn2c1=O (stereo not drawn)	18	-1	3	-3	-3	0
CCCCn1c(O)c(/C=N/N2CCOCC2)c(=O)[nH]c1=S	37*	-3	0	3	-1	3
CCCCC1(C)Nc2ccccc2-c2nc3ccccc3n21 (stereo not drawn)	8	-48	0	12	9	+
O=c1cc(CN2CCN(Cc3ccccc3)CC2)c2ccc(O)cc2o1	8	-165	0	4	-3	153*
CCN(C[C@H]1N[C@@](CC)(C(=O)OC)[C@H]2C(=O)N(Cc3ccccc3)C(=O)[C@@H]12)C(=O)c1ccccc1	-9	nt	nt	3	-4	1
Cc1ccc(C(C[N+](=O)[O-])c2c(-c3ccccc3O)[nH][nH]c2=O)cc1 (stereo not drawn)	2	53*	2	98	-30	2
COc1ccc(S(N)(=O)=O)cc1C(=O)NC1CCCc2ccccc21 (stereo not drawn)	-7	nt	4	-1	4	-2
Cc1cc(-c2ccc(/C=N/n3cnnc3)o2)ccc1Cl	33*	-1	3	95	-3	-2
